Test results published in the supplement of paper PMC4466140.

Target: CaNbp2
Assay: SPOT peptide array binding signal intensity (averaged, normalized) (arbitrary units (background-subtracted, floor 0; scale differs between SH3 domains)); higher = stronger binding of the SH3 domain to the peptide
In short: (§1)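 Four yeast species supplied the SH3 domains, which were expressed as GST fusions in E. coli BL21(DE3) and purified on glutathione Sepharose. Incubation with cellulose membranes carrying synthetic 15-mer peptides, cysteines exchanged for serines, ran overnight at 4°C at 10 μg/ml in TBS-based blocking buffer. Binding signal is reported as normalized, background-subtracted spot intensity averaged over replicates, in arbitrary units not shared between domains.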

Binder | SPOT peptide array binding signal intensity
VLRFLGFPLPIFEKG | 129
VAPPPLPNRQLPNLD | 28.5

Target: CaRvs167
Assay: as above
In short: as §1

Binder | SPOT peptide array binding signal intensity
VLRFLGFPLPIFEKG | 8.5
VAPPPLPNRQLPNLD | 3100

Target: CaRvs167-3
Assay: as above
In short: as §1

Binder | SPOT peptide array binding signal intensity
VLRFLGFPLPIFEKG | 22.2
VAPPPLPNRQLPNLD | ≤ 0

Target: CaSho1
Assay: as above
In short: as §1

Binder | SPOT peptide array binding signal intensity
VLRFLGFPLPIFEKG | 496
VAPPPLPNRQLPNLD | ≤ 0

Target: CaSla1-D1-D2
Assay: as above
In short: as §1

Binder | SPOT peptide array binding signal intensity
VLRFLGFPLPIFEKG | 4
VAPPPLPNRQLPNLD | ≤ 0

Target: CaSla1-D3
Assay: as above
In short: as §1

Binder | SPOT peptide array binding signal intensity
VLRFLGFPLPIFEKG | 4
VAPPPLPNRQLPNLD | ≤ 0

Target: ScAbp1
Assay: as above
In short: as §1

Binder | SPOT peptide array binding signal intensity
VLRFLGFPLPIFEKG | 1.5
VAPPPLPNRQLPNLD | 2

Target: ScBbc1
Assay: as above
In short: as §1

Binder | SPOT peptide array binding signal intensity
VLRFLGFPLPIFEKG | 1.5
VAPPPLPNRQLPNLD | ≤ 0

Target: ScBem1-D1
Assay: as above
In short: as §1

Binder | SPOT peptide array binding signal intensity
VLRFLGFPLPIFEKG | 11.5
VAPPPLPNRQLPNLD | ≤ 0

Target: ScBzz1-D1
Assay: as above
In short: as §1

Binder | SPOT peptide array binding signal intensity
VLRFLGFPLPIFEKG | 24
VAPPPLPNRQLPNLD | 3.5

Target: ScBzz1-D2
Assay: as above
In short: as §1

Binder | SPOT peptide array binding signal intensity
VLRFLGFPLPIFEKG | 14
VAPPPLPNRQLPNLD | ≤ 0

Target: ScCyk3
Assay: as above
In short: as §1

Binder | SPOT peptide array binding signal intensity
VLRFLGFPLPIFEKG | 80.5
VAPPPLPNRQLPNLD | ≤ 0

Target: ScFus1
Assay: as above
In short: as §1

Binder | SPOT peptide array binding signal intensity
VLRFLGFPLPIFEKG | 404
VAPPPLPNRQLPNLD | ≤ 0

Target: ScHof1
Assay: as above
In short: as §1

Binder | SPOT peptide array binding signal intensity
VLRFLGFPLPIFEKG | ≤ 0
VAPPPLPNRQLPNLD | 39.2

Target: ScHse1
Assay: as above
In short: as §1

Binder | SPOT peptide array binding signal intensity
VLRFLGFPLPIFEKG | 2000
VAPPPLPNRQLPNLD | 10.5

Target: ScLsb1
Assay: as above
In short: as §1

Binder | SPOT peptide array binding signal intensity
VLRFLGFPLPIFEKG | ≤ 0
VAPPPLPNRQLPNLD | 1610

Target: ScLsb2
Assay: as above
In short: as §1

Binder | SPOT peptide array binding signal intensity
VLRFLGFPLPIFEKG | ≤ 0
VAPPPLPNRQLPNLD | 203

Target: ScLsb3
Assay: as above
In short: as §1

Binder | SPOT peptide array binding signal intensity
VLRFLGFPLPIFEKG | ≤ 0
VAPPPLPNRQLPNLD | 8010

Target: ScLsb4
Assay: as above
In short: as §1

Binder | SPOT peptide array binding signal intensity
VLRFLGFPLPIFEKG | ≤ 0
VAPPPLPNRQLPNLD | 4010

Target: ScMyo3
Assay: as above
In short: as §1

Binder | SPOT peptide array binding signal intensity
VLRFLGFPLPIFEKG | 0.5
VAPPPLPNRQLPNLD | 321

Target: ScMyo5
Assay: as above
In short: as §1

Binder | SPOT peptide array binding signal intensity
VLRFLGFPLPIFEKG | ≤ 0
VAPPPLPNRQLPNLD | 208

Target: ScNbp2
Assay: as above
In short: as §1

Binder | SPOT peptide array binding signal intensity
VLRFLGFPLPIFEKG | 19
VAPPPLPNRQLPNLD | ≤ 0

Target: ScPex13
Assay: as above
In short: as §1

Binder | SPOT peptide array binding signal intensity
VLRFLGFPLPIFEKG | ≤ 0
VAPPPLPNRQLPNLD | 1660

Target: ScRvs167
Assay: as above
In short: as §1

Binder | SPOT peptide array binding signal intensity
VLRFLGFPLPIFEKG | ≤ 0
VAPPPLPNRQLPNLD | 2740

Target: ScSho1
Assay: as above
In short: as §1

Binder | SPOT peptide array binding signal intensity
VLRFLGFPLPIFEKG | 662
VAPPPLPNRQLPNLD | ≤ 0

Target: ScSla1-D1-D2
Assay: as above
In short: as §1

Binder | SPOT peptide array binding signal intensity
VLRFLGFPLPIFEKG | 3
VAPPPLPNRQLPNLD | ≤ 0

Target: ScSla1-D3
Assay: as above
In short: as §1

Binder | SPOT peptide array binding signal intensity
VLRFLGFPLPIFEKG | ≤ 0
VAPPPLPNRQLPNLD | ≤ 0

Target: SpAbp1-D1
Assay: as above
In short: as §1

Binder | SPOT peptide array binding signal intensity
VLRFLGFPLPIFEKG | 1
VAPPPLPNRQLPNLD | 8

Target: SpBbc1
Assay: as above
In short: as §1

Binder | SPOT peptide array binding signal intensity
VLRFLGFPLPIFEKG | ≤ 0
VAPPPLPNRQLPNLD | ≤ 0

Target: SpBzz1-D1
Assay: as above
In short: as §1

Binder | SPOT peptide array binding signal intensity
VLRFLGFPLPIFEKG | 3.5
VAPPPLPNRQLPNLD | 176

Target: SpBzz1-D2
Assay: as above
In short: as §1

Binder | SPOT peptide array binding signal intensity
VLRFLGFPLPIFEKG | 1
VAPPPLPNRQLPNLD | ≤ 0

Target: SpCyk3
Assay: as above
In short: as §1

Binder | SPOT peptide array binding signal intensity
VLRFLGFPLPIFEKG | 3
VAPPPLPNRQLPNLD | 5

Target: SpHof1
Assay: as above
In short: as §1

Binder | SPOT peptide array binding signal intensity
VLRFLGFPLPIFEKG | 13.8
VAPPPLPNRQLPNLD | ≤ 0

Target: SpHof1-2
Assay: as above
In short: as §1

Binder | SPOT peptide array binding signal intensity
VLRFLGFPLPIFEKG | 5.5
VAPPPLPNRQLPNLD | 11.5

Target: SpHof1-3
Assay: as above
In short: as §1

Binder | SPOT peptide array binding signal intensity
VLRFLGFPLPIFEKG | 486
VAPPPLPNRQLPNLD | 31

Target: SpHse1
Assay: as above
In short: as §1

Binder | SPOT peptide array binding signal intensity
VLRFLGFPLPIFEKG | 1290
VAPPPLPNRQLPNLD | 71.5

Target: SpLsb1
Assay: as above
In short: as §1

Binder | SPOT peptide array binding signal intensity
VLRFLGFPLPIFEKG | ≤ 0
VAPPPLPNRQLPNLD | 1020

Target: SpLsb4
Assay: as above
In short: as §1

Binder | SPOT peptide array binding signal intensity
VLRFLGFPLPIFEKG | ≤ 0
VAPPPLPNRQLPNLD | 5980

Target: SpMyo1
Assay: as above
In short: as §1

Binder | SPOT peptide array binding signal intensity
VLRFLGFPLPIFEKG | ≤ 0
VAPPPLPNRQLPNLD | 461

Target: SpNbp2
Assay: as above
In short: as §1

Binder | SPOT peptide array binding signal intensity
VLRFLGFPLPIFEKG | 37.5
VAPPPLPNRQLPNLD | ≤ 0

Target: SpPex13
Assay: as above
In short: as §1

Binder | SPOT peptide array binding signal intensity
VLRFLGFPLPIFEKG | 5
VAPPPLPNRQLPNLD | ≤ 0

Target: SpRvs167
Assay: as above
In short: as §1

Binder | SPOT peptide array binding signal intensity
VLRFLGFPLPIFEKG | ≤ 0
VAPPPLPNRQLPNLD | 3250

Target: SpSla1-D1-D2
Assay: as above
In short: as §1

Binder | SPOT peptide array binding signal intensity
VLRFLGFPLPIFEKG | 3
VAPPPLPNRQLPNLD | ≤ 0

Target: SpSla1-D3
Assay: as above
In short: as §1

Binder | SPOT peptide array binding signal intensity
VLRFLGFPLPIFEKG | 1
VAPPPLPNRQLPNLD | ≤ 0

Target: AgAbp1
Assay: as above
In short: as §1

Binder | SPOT peptide array binding signal intensity
VAPPPLPNRQLPNLD | 1.5

Target: AgBbc1
Assay: as above
In short: as §1

Binder | SPOT peptide array binding signal intensity
VAPPPLPNRQLPNLD | 45.5

Target: AgBem1-D1
Assay: as above
In short: as §1

Binder | SPOT peptide array binding signal intensity
VAPPPLPNRQLPNLD | 16

Target: AgBzz1-D1
Assay: as above
In short: as §1

Binder | SPOT peptide array binding signal intensity
VAPPPLPNRQLPNLD | 3

Target: AgBzz1-D2
Assay: as above
In short: as §1

Binder | SPOT peptide array binding signal intensity
VAPPPLPNRQLPNLD | ≤ 0

Target: AgCyk3
Assay: as above
In short: as §1

Binder | SPOT peptide array binding signal intensity
VAPPPLPNRQLPNLD | ≤ 0

Target: AgFus1
Assay: as above
In short: as §1

Binder | SPOT peptide array binding signal intensity
VAPPPLPNRQLPNLD | ≤ 0

Target: AgHof1
Assay: as above
In short: as §1

Binder | SPOT peptide array binding signal intensity
VAPPPLPNRQLPNLD | 247

Target: AgHse1
Assay: as above
In short: as §1

Binder | SPOT peptide array binding signal intensity
VAPPPLPNRQLPNLD | 51

Target: AgLsb1
Assay: as above
In short: as §1

Binder | SPOT peptide array binding signal intensity
VAPPPLPNRQLPNLD | 693

Target: AgLsb4
Assay: as above
In short: as §1

Binder | SPOT peptide array binding signal intensity
VAPPPLPNRQLPNLD | 5100

Target: AgMyo5
Assay: as above
In short: as §1

Binder | SPOT peptide array binding signal intensity
VAPPPLPNRQLPNLD | 364

Target: AgNbp2
Assay: as above
In short: as §1

Binder | SPOT peptide array binding signal intensity
VAPPPLPNRQLPNLD | ≤ 0

Target: AgRvs167
Assay: as above
In short: as §1

Binder | SPOT peptide array binding signal intensity
VAPPPLPNRQLPNLD | 952

Target: AgSho1
Assay: as above
In short: as §1

Binder | SPOT peptide array binding signal intensity
VAPPPLPNRQLPNLD | ≤ 0

Target: AgSla1-D1-D2
Assay: as above
In short: as §1

Binder | SPOT peptide array binding signal intensity
VAPPPLPNRQLPNLD | 1.5

Target: AgSla1-D3
Assay: as above
In short: as §1

Binder | SPOT peptide array binding signal intensity
VAPPPLPNRQLPNLD | ≤ 0

Target: CaAbp1-D1
Assay: as above
In short: as §1

Binder | SPOT peptide array binding signal intensity
VAPPPLPNRQLPNLD | ≤ 0

Target: CaAbp1-D2
Assay: as above
In short: as §1

Binder | SPOT peptide array binding signal intensity
VAPPPLPNRQLPNLD | 5

Target: CaBbc1
Assay: as above
In short: as §1

Binder | SPOT peptide array binding signal intensity
VAPPPLPNRQLPNLD | 252

Target: CaBem1-D1
Assay: as above
In short: as §1

Binder | SPOT peptide array binding signal intensity
VAPPPLPNRQLPNLD | ≤ 0

Target: CaBzz1-D1
Assay: as above
In short: as §1

Binder | SPOT peptide array binding signal intensity
VAPPPLPNRQLPNLD | 14

Target: CaBzz1-D2
Assay: as above
In short: as §1

Binder | SPOT peptide array binding signal intensity
VAPPPLPNRQLPNLD | 4

Target: CaCyk3
Assay: as above
In short: as §1

Binder | SPOT peptide array binding signal intensity
VAPPPLPNRQLPNLD | 1

Target: CaFus1
Assay: as above
In short: as §1

Binder | SPOT peptide array binding signal intensity
VAPPPLPNRQLPNLD | ≤ 0

Target: CaHof1
Assay: as above
In short: as §1

Binder | SPOT peptide array binding signal intensity
VAPPPLPNRQLPNLD | 2

Target: CaHse1
Assay: as above
In short: as §1

Binder | SPOT peptide array binding signal intensity
VAPPPLPNRQLPNLD | 569

Target: CaLsb1
Assay: as above
In short: as §1

Binder | SPOT peptide array binding signal intensity
VAPPPLPNRQLPNLD | 3.25

Target: CaLsb4
Assay: as above
In short: as §1

Binder | SPOT peptide array binding signal intensity
VAPPPLPNRQLPNLD | 4840

Target: CaMyo5
Assay: as above
In short: as §1

Binder | SPOT peptide array binding signal intensity
VAPPPLPNRQLPNLD | 2.5
